The conditions of assay [1]: Ebola virus entry assay, green channel fluorescence.
The conditions of assay [2]: Ebola virus entry assay, reporter ratio channel; Channel type: primary.
For assay [3] the following is noted: Ebola virus entry assay, blue channel (ratio component).
A short description of assay [4]: qHTS assay for small molecule agonists of the antioxidant response element (ARE) signaling pathway measured by Nrf2-dependant transcriptional activity - cell viability counter screen (AID 720653; active = well fitted curve in the direction sought with a large enough effect in the repeat runs; an effect the other way counts as inactive or inconclusive; note: % is set by controls: 0 for no effect and ±100 for the full control effect). To be noted: ARE-bla HepG2 viability, CellTiter-Glo ATP luminescence, 16 h; max response: stronger effect = lower value. The method in brief: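 ARE-bla HepG2 cells (2,000/well) rested 5 hrs at 37C/5% CO2, then exposed to compounds in DMSO for 16 hrs. Viability was read in the same wells as intracellular ATP by luminescence, 30 min at room temperature after reagent addition.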

Assay [5] can be described thus: qHTS Assay for Identifying Gametocytocidal Compounds (AID 743244; active = well fitted curve in the direction sought with a large enough effect; an effect the other way counts as inactive or inconclusive;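 note: % is set by controls: 0 for no effect and ±100 for the full control effect; actives lower the fluorescent signal which means gametocytes are killed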). The conditions noted are these: P. falciparum 3D7 stage III-V gametocytes, alamarBlue, 72 h; max response: stronger effect = lower value. The method in brief:
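Late gametocytes (III–V), P. falciparum 3D7; 72 h drug, then 24 h alamarBlue; resazurin reduction read by fluorescence.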

A short description of assay [6]: qHTS assay for cell viability of HEK293 cells (AID 743288; active = well fitted curve in the direction sought with a large enough effect; an effect the other way counts as inactive or inconclusive; note: % is set by controls: 0 for no effect and ±100 for the full control effect; nearly all actives have a fitted effect of over 50% in size). To be noted: ATP luminescence (CellTiter-Glo), 18 h; max response: stronger effect = lower value. In outline: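 HEK293 parental, 2,000 cells/well; ≥5 h pre-incubation 37 C; pintool compound addition; 18 h, 37 C; CellTiter-Glo 30 min RT; luminescence read.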
A short description of assay [7]: qHTS assay for cell viability of the p53RE-bla HCT-116 cell line (AID 743292; active = well fitted curve in the direction sought with a large enough effect; an effect the other way counts as inactive or inconclusive; note: % is set by controls: 0 for no effect and ±100 for the full control effect; nearly all actives have a fitted effect of over 55% in size). To be noted: p53RE-bla HCT-116 viability, ATP luminescence, 16 h; series mostly up to 95 µM. In outline:
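HCT-116 p53RE-bla cells seeded 4,000/well; 5 h at 37 C; compound (DMSO) added; 16 h at 37 C; CellTiter-Glo added, 30 min RT; luminescence read.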

Assay [8] is described as follows: qHTS profiling of the MIPE4 collection as inhibitors of Plasmodium falciparum (3D7) proliferation (AID 743344).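 Note: scaled between DMSO vehicle wells and 0.29 µM artemisinin as full inhibition.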 The conditions noted are these: P. falciparum 3D7 in erythrocytes, SYBR Green DNA fluorescence, 72 h; at 28.5 µM (top of the series). The method in brief:
(§1)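 Erythrocytes infected with P. falciparum (0.3% parasitemia, 2.5% hematocrit) incubated with compounds 72 h at 37 C, 5% CO2. Lysis with saponin/Triton buffer containing SYBR Green I, overnight at room temperature in the dark; DNA fluorescence (485/535 nm) normalised to 0.29 uM artemisinin and DMSO.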

Assay [9] can be described thus: qHTS profiling of the MIPE4 collection as inhibitors of Plasmodium falciparum (DD2) proliferation (AID 743345). To be noted: P. falciparum Dd2 in erythrocytes, SYBR Green DNA, 72 h; at 28.5 µM (top of the series) unless noted. In outline:
as §1

Assay [10] is described as follows: qHTS profiling of the MIPE4 collection as inhibitors of Plasmodium falciparum (DD2) proliferation (Rep 2) (AID 743346). To be noted: P. falciparum Dd2 in erythrocytes, SYBR Green DNA, 72 h; at 28.5 µM (top of the series). The method in brief: as §1
The nature of assay [11]: qHTS profiling of the MIPE4 collection as inhibitors of Plasmodium falciparum (HB3) proliferation (AID 743347).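 Note: plate controls were DMSO vehicle wells for no effect and artemisinin wells for full effect.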 To be noted: P. falciparum HB3 in erythrocytes, SYBR Green DNA, 72 h; at 28.5 µM (top of the series). In outline: as §1
In assay [12] the target is T1, Hexokinase-4 (Homo sapiens) + Glucokinase regulatory protein (Homo sapiens) (UniProt P35557+Q14397). As to the kind of experiment: qHTS assay for inhibitors of recombinant human GCK-GKRP interaction: Diaphorase-coupled assay (AID 743205; active = well fitted curve in the direction sought with a large enough effect; an effect the other way counts as inactive or inconclusive). To be noted: G6PDH/diaphorase resorufin fluorescence; series mostly up to 57.5 µM. The method in brief: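 25 mM Hepes pH 7.6, 5 mM glucose, 0.4 mM ATP, 4 U/ml G6PDH; 10 nM each GST-GCK/FLAG-GKRP. Kinetic fluorescence read, 1/min × 30 min. Normalized: DMSO ± enzyme = max/min.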

Assay [13] deals with T1, Hexokinase-4 (Homo sapiens) + Glucokinase regulatory protein (Homo sapiens). The assay can be described thus: qHTS assay for inhibitors of recombinant human GCK-GKRP interaction: ADP-Glo assay (AID 743206; active = well fitted curve in the direction sought with a large enough effect; an effect the other way counts as inactive or inconclusive;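 note: plate controls were DMSO plus enzyme for no effect and no enzyme for full effect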). To be noted: ADP-Glo luminescence, 60 min, 0% = vehicle-only wells with enzyme present; series mostly up to 76.9 µM. In outline:
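GST-GCK and FLAG-GKRP (15 nM each in the dispensed mix, with 2 uM S6P) react with 0.4 mM ATP and 5 mM glucose (final) in Hepes pH 7.6 for 60 min at room temperature. ADP is measured by ADP-Glo luminescence.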

The target is the same in assay [14]. The assay can be described thus: qHTS assay for inhibitors of recombinant human GCK-GKRP interaction: HTRF assay (AID 743207; active = well fitted curve in the direction sought with a large enough effect; an effect the other way counts as inactive or inconclusive;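 note: 0% = DMSO with GCK present and -100% = DMSO wells lacking GCK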). To be noted: recombinant GCK-GKRP HTRF binding, 60 min; series mostly up to 57.5 µM. The method in brief:
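5 nM GST-GCK + 5 nM FLAG-GKRP + 2 uM S6P, pH 7.1 buffer (25 mM Hepes, 2 mM MgCl2, 25 mM KCl, 1 mM DTT, Tween/BSA); pin-transferred cpd; anti-FLAG XL665/anti-GST K; 60 min RT; HTRF.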

Molecules are shown by their SMILES. “And” between values parts separate entries of the source, which are not always exact repeats. Equal values may be shown once. Inconclusive results are not listed. For part of these data: Potency and affinity values are given separately. The source made the active and inactive calls. Unless noted, the rule behind the calls is not given here.

T1 sequence (P35557 whole entry, looked up): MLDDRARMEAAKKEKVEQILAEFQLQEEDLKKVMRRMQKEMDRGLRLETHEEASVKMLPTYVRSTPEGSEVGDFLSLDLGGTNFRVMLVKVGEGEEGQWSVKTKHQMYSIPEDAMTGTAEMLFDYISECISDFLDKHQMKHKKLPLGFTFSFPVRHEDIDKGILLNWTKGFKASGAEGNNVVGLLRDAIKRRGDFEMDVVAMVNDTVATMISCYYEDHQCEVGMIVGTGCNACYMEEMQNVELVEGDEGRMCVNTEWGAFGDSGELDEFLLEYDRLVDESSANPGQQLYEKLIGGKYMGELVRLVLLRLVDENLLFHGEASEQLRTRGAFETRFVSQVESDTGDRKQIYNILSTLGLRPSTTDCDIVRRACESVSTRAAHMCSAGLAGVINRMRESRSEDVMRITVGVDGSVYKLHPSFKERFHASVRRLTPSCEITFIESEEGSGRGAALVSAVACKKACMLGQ
T1 sequence (Q14397 whole entry, looked up): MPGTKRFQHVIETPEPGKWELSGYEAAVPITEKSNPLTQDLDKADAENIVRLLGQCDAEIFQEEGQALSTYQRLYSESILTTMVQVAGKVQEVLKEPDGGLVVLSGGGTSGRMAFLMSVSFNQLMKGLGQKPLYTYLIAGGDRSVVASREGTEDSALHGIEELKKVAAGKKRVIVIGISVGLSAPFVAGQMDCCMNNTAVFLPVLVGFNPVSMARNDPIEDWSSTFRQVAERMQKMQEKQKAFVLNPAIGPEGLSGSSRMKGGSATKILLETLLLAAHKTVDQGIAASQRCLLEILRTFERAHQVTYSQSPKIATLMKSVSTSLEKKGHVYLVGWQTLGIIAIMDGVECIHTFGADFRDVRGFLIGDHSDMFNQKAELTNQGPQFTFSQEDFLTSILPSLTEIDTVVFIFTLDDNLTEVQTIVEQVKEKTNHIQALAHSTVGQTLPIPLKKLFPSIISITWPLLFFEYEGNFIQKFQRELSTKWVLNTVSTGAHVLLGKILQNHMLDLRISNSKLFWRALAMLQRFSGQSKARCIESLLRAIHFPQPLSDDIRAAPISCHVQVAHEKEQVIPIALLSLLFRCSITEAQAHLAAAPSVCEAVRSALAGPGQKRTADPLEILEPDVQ

As for `O=C(O)CNC(=O)CNC(=O)CNC(=O)CSC(=O)c1ccccc1`, the call in [1], in [2] and in [3] was inactive.

Take `C=CCNC(N)=S`: the outcome in [1], in [2] and in [3] was inactive.

In the case of `CCN(CC)CCc1nc(-c2ccccc2)no1`, the molecule was classed as inactive in assay [1], in [2] and in assay [3].

Turning to `O=C(O)c1ccccn1`, the result in [1], in assay [2] and in [3] was inactive.

For `O=C(O)c1ccccc1NCCc1ccccc1`, the molecule was classed as inactive in [1], in [2] and in assay [3].

Take `O=C(Nc1ccc(Oc2ccc(Cl)cc2)c(Cl)c1)c1cc(I)cc(I)c1O`: the outcome in [1], in assay [2] and in assay [3] was inactive.

As to `O=[N+]([O-])c1cccc(S(=O)(=O)NCCNS(=O)(=O)c2cccc([N+](=O)[O-])c2)c1`, the call in assay [1], in assay [2] and in [3] was inactive.

Take `Cc1cc(O)ccc1Cl`: the max response is 3.07% (inactive) in assay [4], 25.2% (inactive) in assay [5] and -2.31% (inactive) in assay [6]. In [7], the Potency result is “inactive”. Besides, the molecule was called inactive in assay [1], in [2] and in assay [3].

As for `CC(=O)N[C@@H](CCC(N)=O)C(=O)O`, the result in [1], in assay [2] and in assay [3] was inactive.

Regarding `N[C@H]1C(O)O[C@H](CO)[C@@H](O)[C@@H]1O` (stereo partly specified), the call in assay [1], in assay [2] and in assay [3] was inactive.

With `O=C(Oc1ccccc1)c1cccc(C(=O)Oc2ccccc2)c1`, the call in assay [1], in assay [2] and in assay [3] was inactive.

In the case of `CCCCCCCCCCC(CO)CCCCCCCC` (stereo unspecified), the outcome in [1], in assay [2] and in assay [3] was inactive.

Consider `COc1ncnc(NS(=O)(=O)c2ccc(N)cc2)c1OC`, for which the result in assay [1], in [2] and in assay [3] was inactive.

`C[C@@H](N)C(=O)O`: the molecule was classed as inactive in [1], in [2] and in [3].

On to `Nc1ccc(S(=O)(=O)Nc2ccccc2)cc1`, for which the outcome in assay [1], in assay [2] and in assay [3] was inactive.

On to `CCOC(=O)C(=O)CCCCCCl`, for which the outcome in assay [1], in [2] and in assay [3] was inactive.

In the case of `CN(C)NC(=O)CCC(=O)O`, the max response in assay [4] is -0.912% (inactive) and -0.667% (inactive); in assay [6], 1.56% (inactive) and -3.81% (inactive). Besides, in [7], the Potency result is “inactive”. The same molecule yielded a parasite growth, % of DMSO control in assay [8] of 91.1%. The parasite growth remaining, % of DMSO control (lower = more inhibition) in assay [9] is 101%. Also, in [10], the parasite growth, % of control (lower = inhibition) stood at 141%. The same molecule had a growth, % of control in assay [11] of 106%.

Turning to `CN1C2CCC1CC(OC(=O)c1cc(Cl)cc(Cl)c1)C2` (stereo unspecified), the result in assay [12], in assay [13] and in assay [14] was inactive.

`Cc1ccc(Cl)c(O)c1`: the max response in assay [5] is -0.773% (inactive). For the same molecule, the outcome in assay [1], in assay [2] and in assay [3] was inactive.
